Screens (PubChem)
Most compounds without a hit are left out; they make up all but 21% or so of the library.
HCMV inh – qHTS Assay for inhibitors of the human cytomegalovirus (HCMV); actives 4.5% (n = 410,000); AID 1259415, 2018; activity change, negative = inhibition, % at 57.5 µM; HFF cells, HCMV-luciferase reporter, 72 h; hits give low values; in the data active means activity change below about -60%; inconclusive means no clear call, values can overlap the other calls; inactive means above about -39%
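Steps: HFFs plated, 16 h 37C; compounds added; HCMV-luciferase added to MOI 1 PFU/cell; 72 h 37C; OneGlo reagent, 5 min room temperature; luminescence read, normalized to controls.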
HCV inh – qHTS Assay for Inhibitors of Hepatitis C Virus (HCV). Huh7.5.1 HCVcc-Cre infection, luciferase reporter, 44 h. Potency, µM (titrated, usually from 41.8 µM), actives largely listed as inhibitors. actives 3.4% (n = 340,000). AID 651820, 2012
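After 44 h co-culture of compound, cells and HCVcc-Cre (~0.5 moi), substrate is added for 15 min at room temperature and luciferase measured over 15 sec. Cells were seeded at 1,000/well and pre-cultured 4 h.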
Cycloheximide cs – Cycloheximide Counterscreen for Small Molecule Inhibitors of Shiga Toxin; max response, %; actives 12% (n = 300,000); cell reporter, cycloheximide protein synthesis inhibition counterscreen; in the data active means max response mostly above about 13%, no sharp cut-off; inactive means mostly below about 14%; further: read at 38.3 µM for the half of the compounds with a filed dose
Pf growth 96h – Primary qHTS for delayed death inhibitors of the malarial parasite plastid, 96 hour incubation. P. falciparum luciferase reporter growth, 96 h. Potency, µM (highest dose often 28.7 µM), most hits filed as inhibitors. actives 6.9% (n = 320,000)
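Cell-based qHTS: luciferase-tagged P. falciparum in erythrocytes (2% hematocrit, 0.05% parasitemia final) incubated with compounds for 96 hours, 37 C, 5% CO2; luciferase detection reagent then added and luminescence measured.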
Pf growth 48h – Primary qHTS for delayed death inhibitors of the malarial parasite plastid, 48 hour incubation | P. falciparum luciferase growth in erythrocytes, 48 h | Potency, µM (highest dose often 28.7 µM), most hits filed as inhibitors | actives 5.9% (n = 310,000)
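Read-out is firefly luciferase luminescence from an integrated reporter in P. falciparum, so falling signal marks reduced parasite growth. Infected erythrocytes were at 2% hematocrit and 0.1% parasitemia (final) in Albumax-supplemented RPMI 1640.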
Shiga toxin inh – A qHTS for Small Molecule Inhibitors of Shiga Toxin | Vero cells, Shiga toxin protein synthesis inhibition reporter | inhibition, % at 38.7 µM | actives 9.2% (n = 290,000) | AID 2315, 2010; in the data active means inhibition mostly above about 28%, no sharp cut-off; inactive means mostly below about 43%
A number is an active result; i = inactive; ? = inconclusive; nt = not tested or not shown; [ ] = dose if it differs, or a comment. Unless noted, the call rests on the fitted dose curve; in most records, active means well fitted inhibition curve with a large enough effect; inconclusive means small, poorly fitted or top-dose-only effect, or another doubt; inactive means no such curve, though single readings can be large or run the other way.

SMILES | HCMV inh | HCV inh | Cycloheximide cs | Pf growth 96h | Pf growth 48h | Shiga toxin inh
CCn1c(CNC(=O)c2cc(OC)c(OC)c(OC)c2)cc2ccccc21 | -61 | ? | i | ? | 9.3µM | nt
COc1cc(C(=O)Nc2ccc(C(=O)NCC3CCCO3)cc2)cc(OC)c1OC (stereo not given) | i | i | i | ? | ? | i
CCCCC1(Cc2ccc(OC)c([N+](=O)[O-])c2)C(=O)N(c2ccccc2)N(c2ccccc2)C1=O | ? | ? | i | ? | 1.5µM | i
O=C(c1cc(-c2cccs2)nc2ccccc12)N1CCN(c2ccccc2O)CC1 | i | i | 19 | ? | ? | i
CCOC(=O)N1CCC(NC(=O)Cn2nc(-c3ccccc3)ccc2=O)CC1 | i | i | i | 9.28µM | i | i
O=C(NCc1ccncc1)C(=O)NC1CC1 | i | i | i | i | i | i
COc1cccc(CN(C)C(=O)c2cc(COc3ccc(-n4cncn4)cc3)on2)c1 | i | ? | i | i | ? | i
C#CCN1CC(=O)N(COC(=O)C2C(C=C(C)C)C2(C)C)C1=O (stereo not given) | i | nt | nt | nt | nt | nt
Cc1cc(Nc2ccccc2)c2c([N+](=O)[O-])cc(C)c(C)c2n1 | -81 | ? | i | ? | ? | i
CC(=O)N(/N=C1/C(=O)Nc2ccccc21)c1ccccc1 | i | i | 28.1 | i | i | 43.9
COc1ccc(C(=O)OCC(=O)N2CCN(C(=O)c3ccco3)CC2)c(OC)c1OC | -102 | nt | nt | nt | nt | nt
COc1cccc(C(C)(O)c2nc(-c3ccc(OC)c(OC)c3)cs2)c1 (stereo not given) | i | nt | nt | nt | nt | nt
Cc1ccc(CN2CCN(CCC(C)C)C(CCO)C2)s1 (stereo not given) | i | i | i | ? | i | i
CCOC(=O)/C(=C\c1ccccc1)C(=O)c1cc(C(C)=O)c(Nc2ccccc2)s1 | -105 | 7.1µM | i | ? | nt | i
Cc1cc2c(n1-c1ccc(C(=O)NCCc3ccc(Cl)cc3)cc1)CCC(C)C2 (stereo not given) | i | nt | nt | nt | nt | nt
CC(C)CNC(=O)CSc1nc(-c2cccs2)cc(C(F)(F)F)n1 | -68.4 | i | i | i | ? | i
Cc1c(/C(O)=C2\C(=O)C(=O)N(CCN(C)C)C2c2ccccc2)cnn1-c1ccccc1 (stereo not given) | i | i | 50 | i | i | 111
CCOC(=O)N1CCc2c(sc3ncn(Cc4ccc(F)cc4)c(=O)c23)C1 | i | i | i | 5.86µM | 10.4µM | i
COc1ccc2nc(NC(C)=O)sc2c1 | i | i | 42 | nt | i | 82
CC(C)(C)OC(=O)NCC1CCC(C(=O)NC[C@H](CC(=O)O)c2ccc(Cl)cc2)CC1 (stereo not given in full) | i | i | i | ? | i | i
CC(Oc1ccc(Br)cc1)C(=O)NNC(=O)CCN1CCN(c2ccccc2)CC1 (stereo not given) | nt | i | nt | i | ? | nt
COc1ccc(OC)c(S(=O)(=O)Nc2ccc(CC(=O)O)cc2)c1 | i | i | i | 13.1µM | i | i
COc1ccccc1CNC(=O)c1cccc(Nc2nc3ccccc3n3nnnc23)c1 | i | nt | nt | nt | nt | nt
CCOC(=O)C1CCN(S(=O)(=O)c2cccc(-c3cn4cccc(C)c4n3)c2)CC1 | i | ? | i | i | i | i
CC(=O)Nc1ccc(S(=O)(=O)NCCOc2ccc(Cl)cc2C)cc1 | -74 | i | i | i | i | i
SMILES | HCMV inh | HCV inh | Cycloheximide cs | Pf growth 96h | Pf growth 48h | Shiga toxin inh
O=C(CCc1nnc(-c2ccc(-c3ccccc3)cc2)o1)N1CCCCC1 | i | i | 48.9 | i | ? | 68.5
Cc1c(C(=O)Nc2nc3ccccc3[nH]2)oc2c(Cl)cccc12 | i | i | 32 | ? | ? | 76
CCn1nc(C)c(CNC(=O)Nc2ccc3c(c2)OCO3)c1C | i | i | 45 | ? | i | i
Cc1ccc(-n2cc(-c3ccccc3)c3c(N4CCN(C)CC4)ncnc32)cc1 | i | i | i | i | ? | i
COc1cccc(NC(=O)Cn2c(=O)n(CCCCC(=O)NCCc3ccccc3)c(=O)c3ccccc32)c1 | i | nt | nt | nt | nt | nt
CCOc1ccc(NC(=O)c2cccc3c(=O)c4c([nH]c23)CCCC4)cc1 | i | nt | nt | nt | nt | nt
CC1(C(=O)N2CCC(CC3CC(c4ccc(Cl)cc4)=NO3)(C(=O)NCC3CCCCC3)CC2)CC1 (stereo not given) | i | ? | i | 1.5µM | ? | i
Cc1cccc(/C(N)=N/OC(=O)c2ccncc2)c1 | i | i | 46 | ? | i | 68
COCCCNC(=O)CCn1c(=O)c2ccccc2n(CC(=O)Nc2cc(Cl)ccc2OC)c1=O | i | nt | nt | nt | nt | nt
O=c1[nH]c(CSc2nc3ccccc3s2)nc2ccccc12 | i | i | 29.9 | i | i | 52.4
COc1nc(-c2ccccc2)ccc1-c1noc(-c2cccs2)n1 | i | i | nt | nt | nt | nt
CCOC(=O)c1c(S(=O)(=O)N2CCCC(C(=O)Nc3cc(C)ccn3)C2)c(C)n(C)c1C (stereo not given) | i | nt | nt | nt | nt | nt
Cc1ccc(-n2c(=S)[nH]c3c(oc4ccccc43)c2=O)cc1 | i | i | 40 | i | i | 69
CCNC(=O)c1ccc(-n2c(-c3ccccc3)cc3c2CCCCC3)cc1 | i | nt | nt | nt | nt | nt
Cc1ccc2c(c1)oc(=O)n2CC(=O)c1ccccc1 | i | i | i | i | i | i
Clc1ccc(OCc2nc3ccccc3[nH]2)cc1 | i | 11µM | 32 | ? | i | 56
COc1ccc(C(=O)Nc2ccnn2C2CCN(Cc3ccc4nonc4c3)CC2)cc1 | -94 | i | i | i | i | i
CCOC(=O)c1ccc(NC(=O)Nc2cc(C)cc(C)n2)cc1 | i | nt | i | i | i | i
Cc1ccc(-c2nnn3c2nc(NCCc2ccccc2)c2ccccc23)cc1 | i | nt | nt | nt | nt | nt
CC1CCc2c(sc(NC(=O)c3ccco3)c2C(=O)O)C1 (stereo not given) | i | ? | 39.8 | i | i | 126.1
O=C(/C=C/c1ccccc1Cl)NCCc1ccccc1 | i | i | 50 | 12µM | ? | 77
CCc1ccccc1NC(=O)c1cc([N+](=O)[O-])ccc1N1CCOCC1 | i | i | i | i | i | i
Nc1cc(C(=O)OCC(=O)N2CCOCC2)ccc1Cl | i | i | 35.4 | i | i | 57.9
COc1cccc(N2CCN(C(=O)CCc3nnc4ccc(N5CCOCC5)nn34)CC2)c1 | i | i | i | 12µM | i | i
Cc1nn(C(C)C(=O)NCc2ccco2)c(=O)c2nn(-c3ccccc3)c(C)c12 (stereo not given) | i | i | i | ? | i | i
CCN(CC)CCCNC(=O)c1ccc(OCC(=O)Nc2ccccc2C(F)(F)F)c(OC)c1 | i | ? | i | 19µM | ? | i
CCCS(=O)(=O)NCCc1sc2nc(-c3ccc(F)cc3)nn2c1C | -70.6 | nt | nt | nt | nt | nt
